Bioassay records (PubChem)
gsp antag: gsp mutant antagonism; gsp-mutant cells, cAMP HTRF, 30 min; Potency, µM (doses to about 76.9 µM), inactives show top-dose activity change, negative = inhibition, hits mostly inhibitors; 340,000 compounds, 0.4% hits; calls by dose curve; cell line not stated here;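 note: intracellular cAMP measured with PDE inhibitor Ro 20-1724 present during compound exposure; potency is the fitted concentration of half-maximal effect; % is set by controls: 0 for no effect and ±100 for the full control effect; nearly all actives have a fitted effect of over 65% in size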
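Cells, 2000/well, grown 16–24 h in DMEM 10% FBS with 0.5 mg/ml G418, then compounds plus […] (300 uM addition stock), 30 min at 37C. cAMP read by HTRF (cAMP-d2 and anti-cAMP antibody-K in lysis buffer) after 30 min RT.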
gsp ag: gsp mutant agonism. gsp mutant cells, cAMP HTRF, 30 min. Potency, µM (highest dose often 76.9 µM), for the others: top-dose activation (cAMP increase), hits mostly activators. 340,000 compounds, 0.13% hits. AID 624287; active = well fitted activation curve with a large enough effect; inconclusive = small, poorly fitted or top-dose-only effect, or another doubt; inactive = no such curve, though single readings can be large or run the other way; cell line not stated here;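 note: phosphodiesterase inhibitor Ro 20-1724 added with compounds to block cAMP breakdown; potency is the fitted concentration of half-maximal effect; nearly all actives have a fitted effect of over 60% in size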
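Cells stably selected in G418 were plated at 2000/well, grown 16-24 hr, then given compounds in DMSO with the PDE inhibitor […] (300 uM solution added) for 30 min at 37C; cAMP was read by HTRF.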
TSHR antagonist: antagonists of human thyroid stimulating hormone receptor; P16473; TSHR-expressing cells, TSH-stimulated cAMP HTRF, 2 h; hits give low values; activity change, negative = inhibition, % at 11.5 µM; 330,000 compounds, 0.2% hits; AID 504810;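 active = activity change below a set negative limit, meaning inhibition stronger than a set level, cut at about -70% in these data; inconclusive = activity change between two set negative limits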; note: % is set by controls: 0 for no effect and ±100 for the full control effect
Target sequence (P16473 whole entry, looked up): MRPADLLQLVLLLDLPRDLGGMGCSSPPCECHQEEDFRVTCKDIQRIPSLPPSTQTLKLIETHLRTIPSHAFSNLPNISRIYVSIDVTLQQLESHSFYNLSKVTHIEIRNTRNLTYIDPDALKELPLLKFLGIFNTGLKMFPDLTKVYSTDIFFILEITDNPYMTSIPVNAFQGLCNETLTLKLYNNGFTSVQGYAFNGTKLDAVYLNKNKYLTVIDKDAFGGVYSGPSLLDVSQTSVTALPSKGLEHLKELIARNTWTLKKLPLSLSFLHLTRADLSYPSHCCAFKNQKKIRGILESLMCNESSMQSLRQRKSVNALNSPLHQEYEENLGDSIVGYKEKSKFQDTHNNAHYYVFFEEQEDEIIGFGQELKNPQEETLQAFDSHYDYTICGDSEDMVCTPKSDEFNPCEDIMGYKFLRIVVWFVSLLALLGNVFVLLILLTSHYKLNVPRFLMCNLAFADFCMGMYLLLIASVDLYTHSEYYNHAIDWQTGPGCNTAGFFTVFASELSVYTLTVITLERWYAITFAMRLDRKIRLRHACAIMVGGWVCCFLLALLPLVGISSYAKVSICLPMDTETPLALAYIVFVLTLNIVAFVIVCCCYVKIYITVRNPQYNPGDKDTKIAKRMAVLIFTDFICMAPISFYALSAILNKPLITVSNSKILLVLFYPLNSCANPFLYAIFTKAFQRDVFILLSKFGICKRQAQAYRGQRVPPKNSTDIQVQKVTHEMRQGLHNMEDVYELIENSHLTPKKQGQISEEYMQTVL
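Cell-based HTRF cAMP assay; TSHR cells + compound, TSH EC80 (4nM final), 2 h, 37 deg C. Lysis with anti-cAMP cryptate and cAMP-d2, 30 min RT, read 665/620 nm.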
uPA generation: cell surface uPA generation inhibition; cell surface uPA generation assay, qHTS; Potency, µM (series often up to 38.3 µM), for inactives: top-dose activity change, negative = inhibition, actives largely listed as inhibitors; AID 540303; 330,000 compounds, 0.31% hits; active = well fitted inhibition curve with a large enough effect; inconclusive = small, poorly fitted or top-dose-only effect; inactive = no such curve, though single readings can be large or run the other way; tested in mouse RAW 264.7 cells; note: potency is the fitted concentration of half-maximal effect; % is set by controls: 0 for no effect and ±100 for the full control effect; nearly all actives have a fitted effect of over 55% in size
MmCpn inh: M. maripaludis TRiC chaperonin inhibition | purified Mm-Cpn ATPase, ADP Transcreener TR-FRET | Potency, µM (highest dose often 76.9 µM), for the others: top-dose activity, negative = inhibition, most hits filed as inhibitors | 330,000 compounds, 0.031% hits | AID 504842; active = well fitted inhibition curve with a large enough effect; inconclusive = small, poorly fitted or top-dose-only effect; note: potency is the fitted concentration of half-maximal effect; % is set by controls: 0 for no effect and ±100 for the full control effect; nearly all actives have a fitted effect of over 80% in size
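Purified archaeal chaperonin (25 nM final) was preincubated with compound for 10 min at 37°C, then ATP (10 uM final) was added for 30 min at 37°C in Tris pH 7.4/KCl/MgCl2/DTT buffer. ADP was quantified by HTRF Transcreener TR-FRET.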
CCT chaperon mod: modulators of cytosolic chaperonin (CCT/TRiC) activity; activity change, % (concentration not given with the values), hits read low; purified chaperonin ATPase assay, HTRF ADP detection, 30 min; AID 651819; 360,000 compounds, 0.3% hits; in the data active = activity change below about -30%; note: % is set by controls: 0 for no effect and ±100 for the full control effect
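First, chaperonin was dispensed at 40 nM or 20 nM final depending on batch activity. Next, compounds were pinned at 76 uM and ATP added at 10 uM. After 30 min at 37 °C, ADP detection reagents ran 30 min at ambient temperature.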
* hit, by the source's call; u = inconclusive; x = no result shown; [ ] = dose if it differs, or a comment. Sampled rows, rich in hits. Any-hit rate of the full collection: about 1.2%.

SMILES	gsp antag	gsp ag	TSHR antagonist	uPA generation	MmCpn inh	CCT chaperon mod
CCc1nnc(NC(=O)CSc2nnc(-c3ccccc3O)o2)s1	-2.7%	-12.5%[15.4 µM]	22.6	-7.6%	2.2%	-55.8*
COc1ccc(OCC(=O)N/N=C2\CCCc3ccccc32)cc1	-8.8%	0.8%[15.4 µM]	4.8	3.0%	-1.5%	0.6
CCCCN1/C(=C/c2ccc3ccccc3[n+]2CC)Sc2ccccc21	-21.7%	-12.4%	-26.3	-16.1%	-9.0%	-1.5
COc1ccccc1NC(=O)CSc1nc(=O)n2cc(C)ccc2n1	15.4%	17.8µM*	3.9	1.2%	-1.5%	1.0
O=Nc1c(O)c2ccccc2c2ccccc12	-5.9%	x	x	5.62µM*	x	1.2
Nc1ccc2c(c1)C(=O)C(=O)c1ccccc1-2	u	29.3%	-78.9*	-10.0%	u	-2.6
Cc1scc(C(=O)N/N=C/c2ccsc2)c1C	2.9%	-2.3%	3.1	6.31µM*	1.0%	1.0
COc1cccc(C2/C(=C(/O)c3ccc4c(c3)OCO4)C(=O)C(=O)N2CCN2CCOCC2)c1 (centres undefined)	-0.5%	11.2µM*	103.9	-14.2%	-5.5%	-1.4
CCOC(=O)c1cnc2ccc(OCC)cc2c1NCc1cccnc1	u	-9.5%[15.4 µM]	-2.8	-3.2%	-1.2%	3.5
Cc1ccccc1OCc1nnc(SCC(=O)Nc2ccc3nc(SCC(=O)NC(C)(C)C)sc3c2)n1C	31.6µM*	u	-5.5	-22.4%	0.6%	-0.3
O=C(O)c1cc(NC(=O)c2ccc(Cl)c([N+](=O)[O-])c2)cc(C(=O)O)c1	5.3%	-2.0%[15.4 µM]	20.2	0.5%	-1.5%	1.1
O=C(COc1ccccc1)N1CCN(c2nnc(-c3ccccc3)c3ccccc23)CC1	u	-2.8%	-20.6	x	-2.5%	-3.7
O=[N+]([O-])c1cccc(S(=O)(=O)Nc2nc3ccccc3nc2Nc2cccc(S(=O)(=O)N3CCCCC3)c2)c1	17.8µM*	-15.6%	u	u	1.5%	-2.6
CCOc1ccc(CCNC(=O)CCc2nnc3ccc(N4CCOCC4)nn23)cc1OCC	7.6%	7.6%	6.5	-0.2%	0.1%	-1.0
COc1ccc(OCC(=O)N2CCN(c3nnc(-c4ccccc4)c4ccccc34)CC2)cc1	39.8µM*	13.2%	-10.0	x	-0.8%	-0.5
COc1cccc(NC(=O)CCc2nc(-c3ccccc3F)no2)c1	-9.4%	-9.1%	-1.7	x	0.4%	-4.1
COc1ccc(/C=C/c2cc[n+](C(=O)Cc3ccccc3)cc2)cc1	7.9%	-9.5%[15.4 µM]	-10.3	-0.5%	1.0%	-2.3
Fc1ccc(-c2cc(C(F)(F)C(F)F)[nH]n2)cc1	7.7%	-3.3%[15.4 µM]	8.2	-4.3%	0.5%	-36.9*
COC(=O)c1ccccc1NC(=O)c1noc2c1CC(C(C)(C)C)CC2 (centres undefined)	1.4%	-24.5%	3.7	x	0.9%	-81.2*
CCCOc1ccc(Br)cc1CSC(=N)N	6.1%	18.3%	-19.9	5.62µM*	2.4%	-0.9
O=C1C(=O)N(CCN2CCOCC2)C(c2ccncc2)/C1=C(/O)c1ccc2c(c1)OCO2 (centres undefined)	10.5%	4.0%	-2.3	3.7%	0.7%	-1.9
Cc1cccc(S(=O)(=O)Nc2nc3ccccc3nc2Nc2ccc3c(c2)OCO3)c1	28.2µM*	18.5%[15.4 µM]	-10.6	1.4%	2.1%	0.0
Cc1ccc(S(=O)(=O)/N=C2/NC(=O)/C(=C/c3ccc(Br)o3)S2)cc1	-11.5%	-86.1%	-25.2	-0.6%	-1.7%	-3.2
O=C(Nc1ccc(Cc2ccncc2)cc1)c1ccc(S(=O)(=O)N2CCCC2)cc1	50.1µM*	8.4%	-19.8	-3.5%	-4.0%	1.1
COC(=O)c1sc(-c2cccs2)cc1NC(=O)/C=C/C(=O)O	22.4µM*	u	-24.0	-11.8%	u	-41.9*
CCN(C(=O)CN1C(=O)COc2ccc(S(=O)(=O)N3CCOCC3)cc21)c1ccc(OC)cc1	16.6%	10.6%	-140.0*	-7.0%	1.9%	2.8
